# Bioassay records (PubChem BioAssay)
# FBPA Giardia inh: qHTS Assay for Inhibitors of Fructose-1,6-bisphosphate Aldolase from Giardia Lamblia. Potency, µM (titrated, usually from 59.6 µM), without a hit: at the highest dose activity, negative = inhibition, hits mostly inhibitors. 0.71% of 290,000 active. A8B2U2. purified Giardia FBPA; also: potency is read from the fitted curve at half-maximal effect; % is scaled to controls: 0 for no effect and ±100 for the full control effect; nearly all actives have a fitted effect of over 55% in size
# Target sequence (A8B2U2 whole entry, looked up): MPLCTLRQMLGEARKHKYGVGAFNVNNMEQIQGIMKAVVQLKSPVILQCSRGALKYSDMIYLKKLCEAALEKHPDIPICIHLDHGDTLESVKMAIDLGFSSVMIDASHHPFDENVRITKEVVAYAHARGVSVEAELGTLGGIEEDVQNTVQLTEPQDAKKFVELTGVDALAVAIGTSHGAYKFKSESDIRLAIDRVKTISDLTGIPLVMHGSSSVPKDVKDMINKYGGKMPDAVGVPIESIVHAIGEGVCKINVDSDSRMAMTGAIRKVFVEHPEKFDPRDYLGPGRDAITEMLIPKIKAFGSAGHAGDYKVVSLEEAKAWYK
#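 40 nM FBPA preincubated 10 min at RT with compound (up to 57.5 uM final), then substrate plus GAPDH/TPI/NAD/arsenate coupling and diaphorase/resazurin added. Fluorescence read after 20 min at RT, 525/598 nm.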
# CHX counter: Cycloheximide Counterscreen for Small Molecule Inhibitors of Shiga Toxin; cell reporter, cycloheximide protein synthesis inhibition counterscreen; AID 2314, 2010; max response, %; 12% of 300,000 active; in the data active = max response mostly above about 13%, no sharp cut-off; inactive = mostly below about 14%; also: read at 38.3 µM for the half of the compounds with a filed dose; 0% is about no effect
# RE007 growth inh: qHTS Assay for Inhibitors of the HIV-1 protein Vpr. S. pombe RE007 Vpr strain, BacTiter-Glo ATP luminescence, 24 h. Potency, µM (series often up to 92.2 µM), inactives show at the highest dose activity change, negative = less growth, most hits filed as inhibitors. 0.21% of 360,000 active; active = well fitted falling curve with a large enough effect; inconclusive = small, poorly fitted or top-dose-only effect; inactive = no such curve, though single readings can be large or run the other way; also: potency is read from the fitted curve at half-maximal effect; % is scaled to controls: 0 for no effect and ±100 for the full control effect; nearly all actives have a fitted effect of over 50% in size
#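 Fission yeast strain RE007, carrying one chromosomally integrated HIV-1 vpr copy, was seeded at OD 0.01 in PMG+AL medium with 23 nL pinned compound. After 24 h at 30 °C and 99% humidity, viability was read by BacTiter-Glo luminescence.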
# LmPK inhibitor: qHTS Assay for Inhibitors of Leishmania Mexicana Pyruvate Kinase (LmPK); AID 1721, 2009; Potency, µM (series often up to 57.5 µM), for inactives: at the top dose activity change, negative = inhibition, actives largely listed as inhibitors; Q27686; 0.37% of 290,000 active; purified LmPK, Kinase-Glo ATP luminescence, 1 h; also: potency is read from the fitted curve at half-maximal effect; % is scaled to controls: 0 for no effect and ±100 for the full control effect
#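 Screened at intermediate enzyme activity to detect both inhibitors and activators: LmPK at 0.1 nM, with a 0.5 nM enzyme column as activation reference. PEP 0.5 mM, ADP 0.1 mM; ATP detected by luminescence after 1 h.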
# TbPYK inhibitor: qHTS of Trypanosoma Brucei Inhibitors; 0.12% of 410,000 active; TbPYK enzyme, Kinase-Glo Plus ATP luminescence, 45 min; pyruvate kinase (Trypanosoma brucei), Q57TT1; AID 624173, 2012; Potency, µM (titrated, usually from 76.8 µM), for inactives: at the highest dose activity, negative = inhibition, usual class: inhibitors; also: potency is read from the fitted curve at half-maximal effect; % is scaled to controls: 0 for no effect and ±100 for the full control effect; nearly all actives have a fitted effect of over 50% in size
#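 Readout: single end-point luminescence (Kinase-Glo Plus, 10 min). Reaction conditions were TbPYK/substrate plus 130 uM ADP, 45 min at RT, pH 7.2 TEA buffer. No-enzyme wells served as controls, and data were normalized before concentration-response fitting.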
# Shiga inhibitor: A qHTS for Small Molecule Inhibitors of Shiga Toxin. Vero cells, Shiga toxin protein synthesis inhibition reporter. inhibition, % at 38.7 µM. 9.2% of 290,000 active. AID 2315, 2010; in the data active = inhibition mostly above about 28%, no sharp cut-off; inactive = mostly below about 43%; also: 0% is about no effect
# * marks the source's active call; other numbers are inactive results; ? = inconclusive; nt = not tested or not shown; [ ] = another dose, or the depositor's remark. The sample as a whole holds a higher share of hits than the screen did. Unless noted, calls follow the shape of the dose curve; as a rule, active = well fitted curve in the direction sought with a large enough effect; inconclusive = small, poorly fitted or top-dose-only effect, or another doubt; inactive = no such curve, though single readings can be large; an effect the other way counts as inactive or inconclusive.
SMILES,FBPA Giardia inh,CHX counter,RE007 growth inh,LmPK inhibitor,TbPYK inhibitor,Shiga inhibitor
Cc1cc(C)n(-c2nc(NCCO)c3c4c(sc3n2)CCCC4)n1,1%,24*,-4%,5%,-10%,26
CC1CCCCC1NC(=O)c1cc2ccccc2o1 (configuration not stated),-1%,35*,-6%,0%,-8%,35*
O=C(CSc1ccc2ccccc2n1)c1ccccc1,-7%,53*,3%,0%,-2%,90*
CC(C)c1ccc(C2/C(=C(\O)c3ccc4c(c3)OCCO4)C(=O)C(=O)N2CCN2CCOCC2)cc1 (configuration not stated),9%,-5,-1%,2%,3%,3
COC(CN1CCc2c(C)nc3c(C#N)cnn3c21)OC,1%,-1,-10%,1%,-1%,-3
C/C(=N\NC(=O)COc1ccc(C(C)(C)C)cc1)c1ccccc1,-6%,-2,-3%,2%,2%,18
CCN(CC)S(=O)(=O)c1nnc(NC(=O)COc2cccc(C)c2)s1,nt,nt,nt,nt,1%,nt
CC(=O)c1ccc(NC(=O)Cn2cnc3nc4c(cc3c2=O)CC(C)CC4)cc1 (configuration not stated),nt,nt,nt,nt,0%,nt
CCCOc1cccc(-c2nc3ccccc3c(=O)o2)c1,-2%,51*,-4%,1%,-2%,79*
COc1ccc(C(=O)C(OC(=O)c2ccccc2)c2ccccc2)cc1 (configuration not stated),3%,49*,0%,0%,2%,104*
O=C(CC(Nc1cccc(Cl)c1Cl)C(=O)OCC(=O)c1cccs1)c1ccccc1 (configuration not stated),-7%,9,?,-2%,3%,12
COc1ccccc1-c1cc2nc(C)c(CCC(=O)Nc3ccc(Br)c(C)c3)c(C)n2n1,nt,nt,nt,nt,0%,nt
S=C(Nc1ccc2c(c1)OCO2)N1CCN(Cc2ccco2)CC1,-2%,20*,-14%,-2%,1%,28*
N#Cc1cccc(NC(=O)c2cc3c(s2)-c2ccc(Cl)cc2SC3)c1,nt,nt,nt,nt,1%,nt
S=C(NCC1CCCO1)N1CCN(Cc2ccccc2)CC1 (configuration not stated),?,7,-19%,-11%,-13%,6
CC(C)(C)n1cnc2cc(NC(=O)c3cccs3)ccc21,-5%,34*,-6%,-5%,-8%,104*
O=C(CN1CCN(C(=O)c2ccco2)CC1)Nc1ccc2c(c1)OCCO2,-2%,27*,41%,-2%,-20%,91*
O=C(Nc1ccccc1F)c1ccc(CSc2ncccn2)cc1,-5%,30*,-6%,16µM*,-10%,86*
COc1ccc(CC2(CO)CCN(Cc3cccnc3)CC2)cc1,-13%,38*,1%,7%,0%,33
COc1ccccc1N1CCN(C(=O)c2cc3c(s2)-c2ccccc2OC3)CC1,4%,-5,1%,7%,-1%,-3
COc1ccc(Cc2nnc(SCC(=O)NCc3ccco3)o2)cc1,1%,-2,-3%,5%,1%,-10
Cc1ccc(C2C(C(=O)c3cccs3)=C(O)C(=O)N2c2cccc(C)n2)cc1 (configuration not stated),7%,17*,1%,1%,-2%,70*
C/C(=N\NC(=O)c1ccccc1O)C1C(=O)c2ccccc2C1=O,-11%,29*,-15%[3.69 µM],-6%,nt,36
Cc1cccc(-c2nc3c4ccccc4nc(N4CCN(c5cc(C)ccc5C)CC4)n3n2)c1,nt,nt,nt,nt,5%,nt
CN(Cc1ccco1)c1cc(-c2ccc3c(c2)OCO3)ncn1,-11%,nt,nt,nt,nt,nt
SMILES,FBPA Giardia inh,CHX counter,RE007 growth inh,LmPK inhibitor,TbPYK inhibitor,Shiga inhibitor
COc1ccc(OC)c(NC(=O)C2CCN(Cc3cnn(-c4ccccc4)c3-n3cccc3)CC2)c1,-2%,-1,9%,12%,1%,-6
NNc1ccc(Cl)c(C(=O)O)c1,-15%,36*,8%,12%,-15%,96*
COc1ccccc1CNc1ccc2c(c1)CCC2,?,32*,-12%,9%,-5%,nt
COCC(=O)Nc1ccc(Nc2ccccc2)cc1,-12%,12,1%,0%,-10%,61*
COc1ccc(C(=O)c2sc3nc(-c4ccccc4)ccc3c2N)cc1,-11%,2,14%,-3%,-1%,27
C/C(=C\C(=O)c1cccnc1)Nc1ccc(O)cc1,?,28*,-23%,5%,-6%,26*
N#CCc1nc(CSc2nc3ccccc3o2)cs1,1%,25,13%,3%,-8%,70*
O=[N+]([O-])c1ccc(N=Nc2c(Cl)cc(O)cc2Cl)cc1,1%,29*,nt,22µM*,-28%,111*
CCOC(=O)c1c(C)oc2c1c(C(c1cccnc1)N1CCCCC1)c(O)c1ccccc12 (configuration not stated),?,57*,-5%,5%,-8%,95*
NC(N)=Nc1nc(C2COc3ccccc3O2)cs1 (configuration not stated),4%,37*,5%,-3%,-1%,75*
Brc1ccc(Sc2cnc3ccccc3n2)cc1,6%,33*,-20%,-2%,5%,76*
CCNc1ncc2nc(-c3cccs3)c(=O)n(Cc3ccc(F)cc3)c2n1,-17%,nt,nt,nt,nt,nt
COc1ccccc1C(=O)NC(=S)Nc1cccnc1Cl,-7%,18*,-24%,-13%,4%,24
COc1cc(C)c(NC(=S)Nc2ccc(C)c(Cl)c2)cc1OC,0%,0,-24%,0%,-4%,-7
O=C(Nc1ccc(Cl)c(Cl)c1)c1ccccc1,nt,nt,-21%,nt,0%,nt
COc1ccc(C2CC(C)(c3ccc(OC)cc3OC)Nc3ccccc3N2)c(OC)c1 (configuration not stated),-10%,30*,-3%,?,4%,63*
COc1cccc(CNC(=O)CCc2cn(Cc3ccccc3Cl)c3ccccc23)c1,nt,nt,nt,nt,3%,nt
CCCCn1c(O)c(/C=C/C=C/C=Nc2ccccc2)sc1=S,?,11,-2%,-1%,-11%,48
CCC(=O)c1cn(Cc2ccccc2C#N)c2ccccc12,4%,-1,10%,-3%,9%,-6
COc1cccc(/C=N/NC(=O)C(C)n2nc(C)c([N+](=O)[O-])c2C)c1O (configuration not stated),?,35*,-4%,-9%,2%,31
O=C1c2ccccc2S(=O)(=O)N1CC1CC(c2ccccc2)=NO1 (configuration not stated),13%,44*,13%,-1%,-9%,89*
S=C(NC1CCCCC1)N1CCc2[nH]c3ccccc3c2C1,-8%,7,3%,2%,3%,44*
Cc1ccc(Cl)cc1NC(=O)c1sc(-n2nc(C)c(Cc3ccc4c(c3)OCO4)c2C)nc1C,nt,nt,nt,nt,-3%,nt
CC(=O)Nc1cccc(C(=O)/C=C/c2ccc(N(C)C)cc2)c1,-13%,42*,18%,3%,2%,76*
O=C1CCCC=C1[C@H](O)c1ccc([N+](=O)[O-])cc1,-1%[12.9 µM],nt,nt,nt,nt,nt
COc1ccc(CCNC(=O)c2cnc3sc(N4CCCC4)nn3c2=O)cc1OC,nt,nt,nt,nt,1%,nt
